This note sets out measurements from paper PMC7862700, “An all-to-all approach to the identification of sequence-specific readers for epigenetic DNA modifications on cytosine”.

Common to all, as to assay: DAPPL (digital affinity profiling via proximity ligation, sequencing); 10 mM Tris-HCl pH 7.5, 50 mM NaCl, 1 mM DTT, 4% glycerol, room temperature, 30 min; GST-TFs on glutathione beads, 16-mer random dsDNA library, 0.1% formaldehyde crosslink after washing; high values mean tight binding
What all share (details): protein: recombinant; tags: N-terminal GST; dsDNA, one strand shown

For one assay, the target named is T1, ERF (Homo sapiens, UniProt P50548 1-548).
T1 sequence: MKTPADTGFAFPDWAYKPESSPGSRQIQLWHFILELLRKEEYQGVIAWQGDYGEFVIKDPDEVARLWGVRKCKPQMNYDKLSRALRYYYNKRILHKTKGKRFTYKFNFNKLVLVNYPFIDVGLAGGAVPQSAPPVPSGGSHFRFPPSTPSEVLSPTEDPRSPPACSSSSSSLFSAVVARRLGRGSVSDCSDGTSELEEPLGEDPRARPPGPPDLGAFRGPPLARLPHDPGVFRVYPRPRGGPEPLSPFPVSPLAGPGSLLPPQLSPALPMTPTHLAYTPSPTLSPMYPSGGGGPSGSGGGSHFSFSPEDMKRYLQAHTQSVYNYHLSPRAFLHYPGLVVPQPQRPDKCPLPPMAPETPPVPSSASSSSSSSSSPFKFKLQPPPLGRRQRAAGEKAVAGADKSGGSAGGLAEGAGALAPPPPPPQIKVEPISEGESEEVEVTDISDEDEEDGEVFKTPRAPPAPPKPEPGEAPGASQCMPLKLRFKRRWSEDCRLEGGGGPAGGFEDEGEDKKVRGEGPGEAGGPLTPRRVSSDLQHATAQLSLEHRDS
An outline of the steps: (§1)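 Sequencing on an Illumina NextSeq500 followed washing, crosslinking with 0.1% formaldehyde, proximity ligation (BsaI/T4 ligase, 1 h, 37 °C) and PCR amplification of pools that had been incubated for 30 min at room temperature with 200 nmole of a random double-stranded 16-mer DNA library in Tris/NaCl/DTT/glycerol buffer. Each pool held DNA-barcoded human transcription factors, expressed in yeast as GST fusions and captured on glutathione beads, plus a tag-only sample. Binding signal is a hexamer's read frequency for a factor divided by its frequency in the tag-only sample.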

In a further assay the target is T2, ETV3L (Homo sapiens, UniProt Q6ZN32 1-361).
T2 sequence: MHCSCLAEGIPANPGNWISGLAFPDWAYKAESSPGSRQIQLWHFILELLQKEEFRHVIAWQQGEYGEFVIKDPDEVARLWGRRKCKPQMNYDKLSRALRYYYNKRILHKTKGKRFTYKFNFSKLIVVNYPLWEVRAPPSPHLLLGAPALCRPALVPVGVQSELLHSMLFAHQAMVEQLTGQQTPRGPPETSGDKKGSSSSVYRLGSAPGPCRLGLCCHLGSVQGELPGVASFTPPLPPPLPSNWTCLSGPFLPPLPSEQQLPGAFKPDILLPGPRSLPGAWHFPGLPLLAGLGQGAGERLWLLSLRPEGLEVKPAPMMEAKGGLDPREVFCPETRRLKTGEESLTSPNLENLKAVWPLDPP
In outline:
as §1

In another assay the target is T3, ETS2 (Homo sapiens, UniProt P15036 1-469).
T3 sequence: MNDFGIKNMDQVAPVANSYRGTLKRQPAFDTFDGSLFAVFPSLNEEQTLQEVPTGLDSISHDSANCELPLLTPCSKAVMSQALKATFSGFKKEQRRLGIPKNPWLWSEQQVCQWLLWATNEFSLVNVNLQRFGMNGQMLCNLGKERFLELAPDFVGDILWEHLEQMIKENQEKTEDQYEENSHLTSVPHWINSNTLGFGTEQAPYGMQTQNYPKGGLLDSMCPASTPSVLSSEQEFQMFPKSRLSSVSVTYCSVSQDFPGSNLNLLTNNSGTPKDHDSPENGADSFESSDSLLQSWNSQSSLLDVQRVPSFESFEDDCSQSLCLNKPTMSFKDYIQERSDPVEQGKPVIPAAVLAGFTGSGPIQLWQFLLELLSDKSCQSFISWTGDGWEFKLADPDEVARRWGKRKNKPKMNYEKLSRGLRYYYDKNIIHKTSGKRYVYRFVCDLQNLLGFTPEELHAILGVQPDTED
In outline: as §1

In a further assay the target is T4, SPDEF (Homo sapiens, UniProt O95238 1-335).
T4 sequence: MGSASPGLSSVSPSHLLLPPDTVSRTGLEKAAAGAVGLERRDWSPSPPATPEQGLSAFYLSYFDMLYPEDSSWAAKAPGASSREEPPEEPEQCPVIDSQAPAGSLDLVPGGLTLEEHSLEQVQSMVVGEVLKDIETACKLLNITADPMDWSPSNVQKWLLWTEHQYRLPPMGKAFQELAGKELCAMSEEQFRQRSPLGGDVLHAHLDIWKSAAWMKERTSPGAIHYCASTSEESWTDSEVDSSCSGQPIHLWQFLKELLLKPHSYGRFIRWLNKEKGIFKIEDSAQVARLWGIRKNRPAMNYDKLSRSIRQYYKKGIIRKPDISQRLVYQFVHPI
An outline of the steps: as §1

A further assay addresses T5, ETV7 (Homo sapiens, UniProt Q9Y603 1-341).
T5 sequence: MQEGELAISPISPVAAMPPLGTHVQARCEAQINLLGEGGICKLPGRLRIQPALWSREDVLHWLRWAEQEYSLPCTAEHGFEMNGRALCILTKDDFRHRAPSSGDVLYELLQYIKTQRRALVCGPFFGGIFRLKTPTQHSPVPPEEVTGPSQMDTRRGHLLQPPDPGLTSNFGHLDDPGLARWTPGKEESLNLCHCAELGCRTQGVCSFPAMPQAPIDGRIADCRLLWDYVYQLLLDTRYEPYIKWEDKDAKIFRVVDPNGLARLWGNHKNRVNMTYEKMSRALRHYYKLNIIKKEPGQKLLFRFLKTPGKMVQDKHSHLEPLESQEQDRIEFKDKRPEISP
An outline of the steps: as §1

The next assay has as its target T6, ELF5 (Homo sapiens, UniProt Q9UKW6-2 1-255).
T6 sequence: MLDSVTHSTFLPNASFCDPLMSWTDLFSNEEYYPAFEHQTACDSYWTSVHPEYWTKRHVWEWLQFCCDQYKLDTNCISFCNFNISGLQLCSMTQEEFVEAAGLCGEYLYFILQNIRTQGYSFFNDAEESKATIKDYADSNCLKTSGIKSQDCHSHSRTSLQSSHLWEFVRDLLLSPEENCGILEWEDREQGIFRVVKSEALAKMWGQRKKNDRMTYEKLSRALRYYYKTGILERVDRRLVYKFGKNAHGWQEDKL
In outline:
as §1

The next assay has as its target T7, ETV3 (Homo sapiens, UniProt P41162-2 1-143).
T7 sequence: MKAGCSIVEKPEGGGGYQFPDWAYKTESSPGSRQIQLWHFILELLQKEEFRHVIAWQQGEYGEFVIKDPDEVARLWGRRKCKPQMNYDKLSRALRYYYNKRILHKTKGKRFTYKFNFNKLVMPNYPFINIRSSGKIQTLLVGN
In outline:
as §1

The next assay has as its target ETV6 (Homo sapiens, UniProt P41212 1-452). In outline: as §1

ETV6, sequence (P41212 whole entry): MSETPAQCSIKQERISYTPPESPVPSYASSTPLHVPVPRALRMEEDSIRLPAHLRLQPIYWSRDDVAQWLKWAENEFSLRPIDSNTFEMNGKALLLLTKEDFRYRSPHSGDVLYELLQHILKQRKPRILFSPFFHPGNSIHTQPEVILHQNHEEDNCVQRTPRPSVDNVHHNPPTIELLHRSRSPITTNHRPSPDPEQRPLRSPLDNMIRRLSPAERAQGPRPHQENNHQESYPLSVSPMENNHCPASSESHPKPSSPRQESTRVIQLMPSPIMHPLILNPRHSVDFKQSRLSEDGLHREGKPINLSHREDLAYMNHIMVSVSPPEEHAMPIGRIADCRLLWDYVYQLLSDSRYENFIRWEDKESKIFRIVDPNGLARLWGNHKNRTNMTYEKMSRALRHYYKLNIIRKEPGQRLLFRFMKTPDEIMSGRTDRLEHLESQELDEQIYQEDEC

In the case of GAATTT, the binding signal was 1.27 fold enrichment (6-mer frequency, TF over GST control) with ERF; 1.21 fold enrichment (6-mer frequency, TF over GST control) with ETV3L; 1.28 fold enrichment (6-mer frequency, TF over GST control) in the assay with ETS2; 1.23 fold enrichment (6-mer frequency, TF over GST control) in the assay with SPDEF; 1.29 fold enrichment (6-mer frequency, TF over GST control) with ETV7; 1.3 fold enrichment (6-mer frequency, TF over GST control) in the assay with ELF5. Moreover, the binding signal is 1.29 fold enrichment (6-mer frequency, TF over GST control) with ETV3 and 1.2 fold enrichment (6-mer frequency, TF over GST control) with ETV6.

For the sequence CTACCG, the binding signal was 1.62 fold enrichment (6-mer frequency, TF over GST control) in the assay with ERF; 1.69 fold enrichment (6-mer frequency, TF over GST control) in the assay with ETV3L; 1.63 fold enrichment (6-mer frequency, TF over GST control) in the assay with ETS2; 1.63 fold enrichment (6-mer frequency, TF over GST control) with SPDEF; 1.54 fold enrichment (6-mer frequency, TF over GST control) with ETV7; 1.64 fold enrichment (6-mer frequency, TF over GST control) with ELF5. For the same sequence, the binding signal with ETV3 was 1.58 fold enrichment (6-mer frequency, TF over GST control); with ETV6, 1.53 fold enrichment (6-mer frequency, TF over GST control).

As for CCGCTC, the binding signal with ERF is 1.66 fold enrichment (6-mer frequency, TF over GST control); with ETV3L, 1.74 fold enrichment (6-mer frequency, TF over GST control); with ETS2, 1.54 fold enrichment (6-mer frequency, TF over GST control); in the assay with SPDEF, 1.44 fold enrichment (6-mer frequency, TF over GST control); with ETV7, 1.42 fold enrichment (6-mer frequency, TF over GST control); with ELF5 it was 1.53 fold enrichment (6-mer frequency, TF over GST control). The binding signal is 1.46 fold enrichment (6-mer frequency, TF over GST control) with ETV3 and 1.32 fold enrichment (6-mer frequency, TF over GST control) in the assay with ETV6.

Turning to ATCTCG, the binding signal in the assay with ERF is 1.36 fold enrichment (6-mer frequency, TF over GST control); with ETV3L, 1.38 fold enrichment (6-mer frequency, TF over GST control); with ETS2, 1.42 fold enrichment (6-mer frequency, TF over GST control); with SPDEF it was 1.28 fold enrichment (6-mer frequency, TF over GST control); with ETV7, 1.38 fold enrichment (6-mer frequency, TF over GST control); with ELF5, 1.28 fold enrichment (6-mer frequency, TF over GST control). The binding signal with ETV3 is 1.29 fold enrichment (6-mer frequency, TF over GST control); in the assay with ETV6, 1.3 fold enrichment (6-mer frequency, TF over GST control).

Consider TCTGCG, for which the binding signal with ERF is 1.07 fold enrichment (6-mer frequency, TF over GST control); with ETV3L, 1.23 fold enrichment (6-mer frequency, TF over GST control); with ETS2, 1.17 fold enrichment (6-mer frequency, TF over GST control); with SPDEF, 1.21 fold enrichment (6-mer frequency, TF over GST control); with ETV7 it was 1.09 fold enrichment (6-mer frequency, TF over GST control); with ELF5, 1.15 fold enrichment (6-mer frequency, TF over GST control). Moreover, the binding signal in the assay with ETV3 was 1.16 fold enrichment (6-mer frequency, TF over GST control); with ETV6, 1.14 fold enrichment (6-mer frequency, TF over GST control).

On to TCACGA, for which the binding signal with ERF is 1.14 fold enrichment (6-mer frequency, TF over GST control); with ETV3L, 1.04 fold enrichment (6-mer frequency, TF over GST control); in the assay with ETS2, 1.13 fold enrichment (6-mer frequency, TF over GST control); in the assay with SPDEF, 1.17 fold enrichment (6-mer frequency, TF over GST control); with ETV7, 1.16 fold enrichment (6-mer frequency, TF over GST control); in the assay with ELF5, 1.03 fold enrichment (6-mer frequency, TF over GST control). Besides, the binding signal with ETV3 was 1.14 fold enrichment (6-mer frequency, TF over GST control); with ETV6, 1.16 fold enrichment (6-mer frequency, TF over GST control).

Turning to ATCTGG, the binding signal in the assay with ERF was 1.25 fold enrichment (6-mer frequency, TF over GST control); with ETV3L, 1.2 fold enrichment (6-mer frequency, TF over GST control); with ETS2, 1.11 fold enrichment (6-mer frequency, TF over GST control); in the assay with SPDEF it was 1.06 fold enrichment (6-mer frequency, TF over GST control); with ETV7, 1.14 fold enrichment (6-mer frequency, TF over GST control); in the assay with ELF5, 1.11 fold enrichment (6-mer frequency, TF over GST control). Also, the binding signal with ETV3 was 1.16 fold enrichment (6-mer frequency, TF over GST control); with ETV6, 1.1 fold enrichment (6-mer frequency, TF over GST control).
